In the library only some 4.7% were active in any assay of this set; here they are far more common.
D1 antag = Antagonist of Human D 1 Dopamine Receptor: qHTS; HEK293 TREx D1 cells, calcium flux, dopamine EC80; active compounds read low; activity change, negative = inhibition, % at 10 µM; actives 3.2% (n = 360,000); AID 504652, 2011; in the data active = activity change below about -30%; also: % is scaled to controls: 0 for no effect and ±100 for the full control effect
Target sequence (P21728 whole entry, looked up): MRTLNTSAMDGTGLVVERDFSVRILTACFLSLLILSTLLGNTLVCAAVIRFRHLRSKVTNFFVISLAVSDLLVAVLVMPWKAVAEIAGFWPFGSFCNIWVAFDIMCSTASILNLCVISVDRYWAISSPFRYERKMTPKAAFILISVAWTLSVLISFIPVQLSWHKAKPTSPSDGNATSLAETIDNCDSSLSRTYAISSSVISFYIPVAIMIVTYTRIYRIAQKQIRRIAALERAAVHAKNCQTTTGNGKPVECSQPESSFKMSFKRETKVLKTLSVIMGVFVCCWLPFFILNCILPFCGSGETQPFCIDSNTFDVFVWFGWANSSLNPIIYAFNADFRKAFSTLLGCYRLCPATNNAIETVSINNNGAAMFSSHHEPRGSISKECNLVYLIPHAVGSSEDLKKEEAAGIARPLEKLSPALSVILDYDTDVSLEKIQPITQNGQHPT
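Inducible Hek293 Trex D1 cells (tetracycline, overnight, 30 C). Calcium dye 30–90 min RT. Antagonist mode: EC80 dopamine added after 180 s compound read.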
D1 ag = Allosteric Agonists of the Human D1 Dopamine Receptor: qHTS | D(1A) dopamine receptor (Homo sapiens), P21728 | HEK293 T-REx D1 cells, calcium flux, agonist mode | activation, % at 2 µM | actives 1% (n = 360,000); also: 0% is about no effect
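Inducible HEK293 T-REx D1 cells, force-coupled to calcium signalling, were plated at 4000 cells/well with tetracycline and held overnight at 30 C. After no-wash calcium dye loading, compound-evoked calcium rise over 180 s flagged agonists.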
D1 potentiator = Potentiators of Human D1 Dopamine Receptor: qHTS; D(1A) dopamine receptor (Homo sapiens), P21728; HEK293 TREx D1 cells, calcium flux, dopamine EC20 potentiation; potentiation, % at 10 µM; actives 0.036% (n = 360,000); AID 504651, 2011; in the data active = potentiation above about 30%; also: 0% is about no effect
TRHR PAM = qHTS for Small Molecule Agonists and Allosteric Enhancers of Human TRH Receptor: Primary Screen for Enhancers; Thyrotropin-releasing hormone receptor (Homo sapiens), P34981; TRHR cells, fluo-8 calcium fluorescence, EC20 TRH enhancement; enhancement, % at 2 µM; actives 0.66% (n = 360,000); AID 493056, 2011; in the data active = enhancement above about 30%; also: 0% is about no effect
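Enhancer read-out: after compound pinning and an initial kinetic agonist-mode read, an EC20 of TRH (10 nM final) was injected and fluo-8 calcium signal (Ex 480/Em 530) followed at 1 s/cycle for 100 cycles in TRHR-expressing cells.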
TRHR agonist = qHTS for Small Molecule Agonists and Allosteric Enhancers of Human TRH Receptor: Primary Screen for Agonists | Thyrotropin-releasing hormone receptor (Homo sapiens), P34981 | TRHR cells, calcium flux fluo-8, FDSS agonist mode | activation, % at 2 µM | actives 0.18% (n = 360,000) | AID 493084, 2011; also: 0% is about no effect
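Steps: seed TRHR cells overnight; add fluo-8 no-wash Ca dye, RT 30 min–1.5 h; record 10 s baseline; pin-transfer compounds; monitor fluorescence 1 cycle/s for the agonist window. Calcium increases flag candidate agonists.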
Active calls of the source: *; . = not tested or not shown. Rule as the data show it, unless noted: active = activation above about 30%; inactive = the rest.

SMILES | D1 antag | D1 ag | D1 potentiator | TRHR PAM | TRHR agonist
CN1CCN(C(=O)CSc2nnc(COc3ccc(Cl)cc3)o2)CC1 | -36.7* | 16.0 | . | 1.5 | -1.9
CC(=O)N1CCc2[nH]c3ccccc3c2C1 | -13.4 | -0.7 | 2.0 | -2.7 | 1.0
CCOc1ccc(NC(=O)c2cn(-c3ccc(OCC)cc3)c(=O)c3cc(OC)c(OC)cc23)cc1 | -2.6 | 4.3 | -18.1 | -0.5 | 0.6
CCN(CC)c1ccc(/C=C(\C#N)C(=O)NCc2ccccc2)cc1 | 0.4 | 57.7* | -7.5 | 3.1 | 10.0
COc1cccc(-n2c(=O)c3c(C)c(C(=O)N(C)C)sc3n(Cc3ccc(F)cc3Cl)c2=O)c1 | -31.5* | 1.2 | 3.0 | -10.8 | 0.1
O=c1[nH]c2ccc(NCc3ccc(-c4cccc(Cl)c4)o3)cc2[nH]1 | -22.0 | 36.9* | -1.3 | 4.2 | -2.6
C/C(=N\NC(=O)c1cc(C)nc2ccccc12)c1cccs1 | -4.8 | -0.6 | -2.1 | -13.6 | -0.1
O=C(CSc1nc(NS(=O)(=O)c2ccccc2)cc(=O)[nH]1)Nc1ccc(Cl)cc1 | -14.4 | 3.3 | -3.7 | -2.7 | 3.5
COc1ccccc1C(=O)NCC(c1cccs1)N1CCc2ccccc21 (stereo not given) | -9.1 | 3.8 | 6.2 | -21.7 | -0.1
Cc1c(NC(=O)c2ccc(C(C)(C)C)cc2)cccc1[N+](=O)[O-] | -42.0* | 3.3 | -14.7 | 5.6 | 0.3
Cc1ccc(-c2nn(-c3ccccc3)cc2/C=C/C(=O)Nc2nccs2)cc1 | -30.9* | 13.3 | -5.2 | -4.9 | -0.9
COc1cccc(C2=CC(c3ccccc3F)n3ncc(C(=O)Nc4ccc(F)cc4)c3N2)c1 (stereo not given) | -11.4 | 5.3 | 0.8 | -9.0 | 2.0
CN1C(=O)/C(=C\c2ccc(N(C)C)cc2)OC1=S | -66.3* | 523.1* | -6.2 | 7.6 | 203.5*
COc1ccc(NC(=O)Cn2c(=O)n(CCCCCC(=O)NCc3ccc4c(c3)OCO4)c(=O)c3sccc32)cc1Cl | -6.6 | 2.5 | 0.6 | -2.9 | 1.4
CCc1ccc(-n2nc(C)c3c(C)cc(=O)n(Cc4nc(-c5ccccc5)oc4C)c32)cc1 | 1.6 | 6.4 | 2.8 | 9.0 | -0.6
CN(C)S(=O)(=O)c1cccc(NC(=O)CSc2nnnn2-c2ccccc2)c1 | -41.3* | 15.2 | -6.0 | -5.7 | -0.6
Cc1ccn2c(CNCCn3nc(C)cc3C)c(C(=O)N3CCCCCC3)nc2c1 | -8.3 | 1.3 | -6.7 | 11.9 | -0.2
CC(=O)Nc1ccc(NC(=O)c2ccc3c(c2)CCN3S(=O)(=O)c2ccc(Cl)cc2)cc1 | -11.2 | 2.1 | 0.3 | 2.9 | 0.7
CCCCn1c(O)c(/C=C/C=C/C=Nc2ccccc2)sc1=S | -31.0* | 1.9 | -3.7 | -1.5 | 0.8
Cc1ccccc1NC(=O)COC(=O)Cc1ccsc1 | -31.1* | 3.2 | -4.5 | -0.8 | -0.2
CCCCn1c(N)c(NCC(C)C)c(=O)[nH]c1=O | -46.4* | 2.1 | 0.7 | -5.8 | 0.0
O=C(O)[C@H]1Cc2ccccc2CN1S(=O)(=O)c1ccc(F)cc1 | -4.4 | 0.5 | 2.6 | 2.9 | 0.7
O/N=C/c1cn(-c2ccccc2)nc1-c1cccnc1 | -10.2 | 2.0 | -0.6 | -3.0 | 0.8
Cc1cccc(C(=O)Nc2cccc(OCc3cc(=O)n4ccccc4n3)c2)c1 | -71.0* | -1.1 | -6.3 | 0.2 | -0.2
COc1cccc(C(=O)Nc2cccc(OCc3cc(=O)n4c5c(sc4n3)CCCC5)c2)c1 | -6.7 | 4.7 | 1.4 | 3.8 | 0.5
SMILES | D1 antag | D1 ag | D1 potentiator | TRHR PAM | TRHR agonist
CC(=O)c1ccc(-c2csc(N3CCC(C(N)=O)CC3)n2)cc1 | 3.7 | 1.9 | -5.5 | -2.6 | -0.2
CC(=O)Cc1nsc(NC(=O)c2ccc(F)cc2)n1 | -79.6* | 0.3 | -4.0 | -3.3 | 0.0
Cc1ccc(S(=O)(=O)Nc2nc3ccc(S(C)(=O)=O)cc3s2)cc1 | 27.0 | 3.7 | -0.5 | 0.5 | 0.1
CCOC(=O)Cn1c(S(=O)(=O)Cc2cccc(F)c2)nc(-c2ccccc2)c1-c1ccccc1 | -38.3* | 16.5 | -5.0 | 1.5 | -0.4
O=C(NCc1ccccc1Cl)C1CCCN1C(=O)NCc1ccccc1 (stereo not given) | -44.1* | 1.3 | -3.1 | 0.0 | 0.1
O=c1oc2c(CN3CCCCC3)c(O)ccc2cc1-c1nc2ccccc2[nH]1 | -17.8 | 136.0* | -1.9 | 39.8* | 261.2*
COc1ccc(N2CCN(C3CCCCC3NS(=O)(=O)c3ccc(Cl)cc3)CC2)cc1 (stereo not given) | 27.7 | 1.9 | -3.6 | -3.2 | 8.9
CCOC(=O)CN1C(=O)NC2NC(=O)NC21 (stereo not given) | -4.6 | 2.0 | -4.3 | 5.8 | 0.2
Cc1cccc(NC(=O)CSc2nc3[nH]c(=O)cc(O)c3s2)c1 | -31.7* | 1.6 | 5.5 | 5.0 | 0.1
Cc1cccn2c(=O)cc(COc3ccc(NC(=O)C(C)Oc4ccccc4)cc3)nc12 (stereo not given) | -49.3* | 1.1 | -3.2 | 3.6 | -0.5
CC1CC(C)CN(C(=O)COC(=O)COc2ccccc2C#N)C1 (stereo not given) | 9.0 | 1.1 | -8.3 | -3.1 | 0.2
Cc1ccc(CN(Cc2ccco2)C(=S)NCC(=O)NC2CC2)cc1 | -30.5* | 2.3 | -2.1 | -8.8 | -2.3
FC(F)(F)c1nnc(Nc2ccc(Cl)cc2)s1 | -30.0* | 11.7 | -4.5 | -9.4 | 0.2
O=S(=O)(c1ccc(Cl)cc1)N1CCN(c2nc(-c3cccc(Br)c3)nc3ccccc23)CC1 | -12.8 | 1.2 | 4.2 | -3.3 | -0.7
CCOc1ccc(-n2c(Cc3ccccc3)nnc2SCc2nc(-c3ccccc3C)no2)cc1 | -1.2 | 31.6* | -1.2 | -14.0 | 5.1
CC1C(=O)C(C)C(c2ccccc2F)NC1c1ccccc1F (stereo not given) | -1.5 | 0.6 | -2.2 | 7.6 | -0.6
CCN(CC)CCN(C(=O)c1ccc(Br)s1)c1nc2cc3c(cc2s1)OCO3 | 1.5 | 4.4 | -3.1 | -2.6 | 0.2
Cc1ccc2oc(C(=O)NCC(c3ccco3)N(C)C)c(C)c2c1 (stereo not given) | 7.6 | 2.6 | -1.0 | -1.3 | -0.2
COc1ccc2ccccc2c1CNC(C)CCc1ccccc1 (stereo not given) | 27.1 | 6.8 | -3.6 | -2.5 | 0.3
O=C(CCCN=C1NS(=O)(=O)c2ccccc21)OCC(=O)c1ccc(F)cc1 | -7.9 | 56.0* | 2.0 | 0.1 | 10.9
CC(=O)c1cccc(NC(=O)CCC(=O)c2ccc(F)cc2)c1 | 0.1 | 3.9 | 0.4 | -3.6 | 0.3
CC(=O)c1cccc(NC(=O)/C(=C/c2ccco2)NC(=O)c2ccco2)c1 | 11.3 | 1.4 | 38.0* | -1.7 | 0.0
C=CCSc1nnc(NC(=O)CCN2C(=O)C3CC=CCC3C2=O)s1 (stereo not given) | -10.7 | 10.9 | . | 0.5 | 0.4

Bioassay records: PubChem BioAssay, National Center for Advancing Translational Sciences (NCATS)
